# Hits are enriched below; roughly 1.4% of the tested compounds scored in any of these assays.
# ERK EGF inh = inhibitors of EGF-stimulated ERK signaling pathway; Potency, µM (top dose mostly 11.5 µM), hits mostly inhibitors; AID 1454; HEK293-V1b, EGF-stimulated phospho-ERK AlphaScreen; hit rate 0.41% among 130,000; note: nearly all actives have a fitted effect of over 55% in size
#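 After overnight plating in 1% FBS, HEK293-V1b cells received test compound for half an hour, then a 5 min pulse of EGF (25 nM); ERK phosphorylation in lysates was read by bead-based AlphaScreen.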
# HTT cytoprotect = Huntington cell model cytoprotection by ATP luminescence. PC12 HTT-Q103 induced, cytoprotection, ATP luminescence, 40 h. Potency, µM (top dose mostly 56.4 µM), actives largely listed as activators. hit rate 0.14% among 230,000. AID 1471; note: nearly all actives have a fitted effect of over 45% in size
#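 Huntington model: PC12 line, ecdysone-inducible HTTQ103 exon1–GFP, tebufenozide 100 nM. Test articles in a dose series. Endpoint luminescence from cellular ATP.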
# HTT aggregate = mutant huntingtin aggregation inhibition; PC12 HttQ103-GFP aggregates, Acumen cytometry, 40 h; Potency, µM (titrated, usually from 46.1 µM), hits mostly inhibitors; hit rate 1.1% among 220,000; AID 1688; note: nearly all actives have a fitted effect of over 60% in size
#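 Read-out: GFP aggregate count by laser scanning cytometer (488 nm excitation, 500-530 nm emission, 1–25 µm objects >6 SD above background). Cells: PC12, inducible HTTex1-Q103-GFP, 100 nM tebufenozide; compounds titrated.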
# Hits are given with their value; 0 = inactive; ? = inconclusive; - = not tested or not shown; [ ] = another dose, or the depositor's remark. Calls come from the whole dose curve; as a rule, active = well fitted curve in the direction sought with a large enough effect; inconclusive = small, poorly fitted or top-dose-only effect, or another doubt; inactive = no such curve, though single readings can be large; an effect the other way counts as inactive or inconclusive.
SMILES,ERK EGF inh,HTT cytoprotect,HTT aggregate
CCOC(=O)c1ccc(-n2c(C)ccc2C)cc1,0,0[0.074 µM],?
CCN(c1ccccc1)S(=O)(=O)c1ccc(C(=O)Nc2nnc(CSC)o2)cc1,0,0,?
Cc1nc2ccccn2c1C(=O)N=Nc1c(O)n(CCC(C)C)c2ccccc12,?,0[10 µM],35µM
O=C1C[C@@H](O)[C@@H](O)[C@H]2[C@@H]3C(=O)N(Cc4ccccc4)C(=O)[C@@H]3CC[C@H]12,-,0[10 µM],-
COc1ccccc1-c1nccc(NCc2cccs2)n1,-,0,-
CCOC(=O)CSc1nc2cc(C(=O)N3CCC(C(N)=O)CC3)ccc2c(=O)n1-c1ccccc1,-,0,2.8µM
CCN(Cc1ccccc1)S(=O)(=O)c1ccc(C(=O)Nc2nnc(-c3ccccc3OC)o2)cc1,-,0[10 µM],22µM
COc1ccc(NS(=O)(=O)c2cccc3cccnc23)cc1,0,0[10 µM],13µM
Nc1c(C(=O)Nc2ccccc2)c2nc3ccccc3nc2n1-c1ccc(O)cc1,0,0[10 µM],0[9.22 µM]
N#C/C(=C\Nc1ccccc1O)c1nc2ccccc2o1,?,0[10 µM],5.6µM
C=CC[N+]1([C@H]2C[C@H]3[C@@H]4CC[C@H]5C[C@H](O)[C@@H](N6CCOCC6)C[C@]5(C)[C@H]4CC[C@]3(C)[C@H]2OC(C)=O)CCCC1,-,0,0
C=CCn1c(SCC#N)nc2c(c1=O)C(C)(C)Cc1ccccc1-2,-,0[10 µM],10µM
CC1(C)Cc2c(C#N)c(N3CCN(C(=O)c4ccccc4)CC3)nc(-c3ccco3)c2CS1,0,0[10 µM],0
CC(C)CN1CC2(CCN(C(=O)c3csnn3)CC2)C1,0,0,-
CCCC(=O)OCC(=O)Nc1ccc(N=Nc2ccccc2)cc1,0,0[10 µM],0
Cn1ncc2c(NCCc3ccccc3)nc(Cl)nc21,-,0[10 µM],-
COc1ccccc1CNc1nc(-c2cccc(C#N)c2)nc2ccccc12,-,0,-
O=C(NC1CCCc2ccccc21)C1CCN(c2c3c(nc4ncnn24)CCC3)CC1 (configuration not stated),-,0,0
CCOc1ccc(N2C(=O)CN=C2Nc2ccccc2Cl)cc1,-,0,0
Cc1onc(-c2ccccc2)c1C(=O)N/N=C/C=C/c1ccccc1,18µM,0[10 µM],0[9.22 µM]
COc1cccc([C@@H]2Oc3ccc(OC)cc3C(=O)[C@H]2OC(=O)NS(=O)(=O)c2ccc(C)cc2)c1,0,0,-
COc1ccc(NC(=O)N2CC[C@@]3(CCCN(C(=O)c4cnccn4)C3)C2)cc1,0,0,-
C=C[C@@]1(C)CC(=O)[C@@]2(O)[C@@]3(C)[C@@H](O)CCC(C)(C)[C@@H]3[C@H](OC(=O)CCN(C)C)[C@H](OC(C)=O)[C@@]2(C)O1,0,40µM,-
O=C(O)c1ccc(COc2ccccc2/C=C2\NC(=O)N(Cc3ccccc3)C2=O)cc1,0,-,0
O=C1NC(c2ccc(Br)cc2)Nc2sc3c(c21)CCC3 (configuration not stated),-,0,0
SMILES,ERK EGF inh,HTT cytoprotect,HTT aggregate
O=C(Nc1nc(-c2ccccn2)cs1)c1ccco1,0,0,?
CCCCCC(O)/C=C/C=C\CCCCCCCC(=O)O (configuration not stated),0,0,-
COc1ccccc1CN1C[C@@H]2C[C@@H](c3ccc(C)cc3)N3CCC[C@@]23C1=O,0,0[10 µM],0[9.22 µM]
O=C(N/N=C/c1c(O)n(-c2ccccc2Cl)c(=O)c2ccccc12)C1COc2ccccc2O1 (configuration not stated),0,0[10 µM],13µM
C=C(CCC12O[C@H](C(=O)O)[C@@](O)(C(=O)O)[C@](C(=O)O)(O1)[C@H](OC(=O)/C=C/[C@@H](C)C[C@@H](C)CC)[C@H]2O)[C@@H](OC(C)=O)[C@H](C)Cc1ccccc1,-,0,-
COc1ccc([C@@H]2OC[C@]3(COC(C)=O)[C@H](C)C=C(C)[C@@H]2[C@H]3C)cc1,-,0,-
CN=c1scc(-c2ccccc2F)n1/N=C/c1ccc(O)c(O)c1O,28µM,0[10 µM],0
CC(C)Cn1c(N)c(C(=O)CSc2ccc3c(c2)OCCO3)c(=O)n(C)c1=O,-,0,2µM
O=S(=O)(c1ccc2c(c1)OCCO2)N1CCC(n2nnc3cc(C(F)(F)F)ccc32)CC1,-,0[10 µM],10µM
COc1cccc2c1C(=O)c1c(O)c3c(c(O)c1C2=O)C[C@@](O)(C(=O)CO)C[C@@H]3O[C@H]1C[C@H](N)[C@H](O)[C@H](C)O1,28µM,0,-
Cc1cc(Nc2cccc(C(F)(F)F)c2)n2nc(C)nc2n1,-,0,0
COc1ccc2c(c1)C(=O)[C@H](OC(=O)Nc1ccc(C)c(Br)c1)[C@@H](c1ccc(OC)c(Br)c1)O2,0,0,-
CCN1C(=O)CC(N2CCN(c3ccc(Cl)cc3)CC2)C1=O (configuration not stated),-,0,0
CCC(CO)Nc1nc2ccc(Cl)cc2c2ccccc12 (configuration not stated),0,0[10 µM],0[9.22 µM]
N=c1ccn(Cc2ccc(Cl)cc2)cc1,-,0[0.074 µM],6.3µM
CC(C)Cn1c(=O)c(C(=O)NCc2ccccn2)c(O)c2ccccc21,-,0[10 µM],7.9µM
COc1ccc(CCNc2nc(C)nc3c2oc2ccccc23)cc1OC,-,0[10 µM],?
CCN(CC)S(=O)(=O)c1cccc(NC(=O)c2cncc(Br)c2)c1,0,?,0
CC(=O)c1cc(C#N)c(SCCC(C)C)nc1C,-,0[0.074 µM],0
COCc1cc([C@@H]2C[C@H]3CN(c4ccccc4)C(=O)[C@]34CCCN24)ccc1OC,0,0,32µM
C=C(C(C)=O)C(O)c1cccc(Br)c1 (configuration not stated),0,0,-
C=CCNC(=S)N/N=C(\C)c1ccccn1,-,0[10 µM],3.5µM
CC/C=C\CC[C@H](O)C1=CCCCC1=O,-,0[10 µM],-
CC(C)c1cccc2nc3c(c([Si](C)(C)C(C)(C)C)c12)Cn1c-3cccc1=O,0,0,-
Cc1ccsc1C1NC(=O)c2c(sc3c2CCCC3)N1 (configuration not stated),0,0[10 µM],28µM
SMILES,ERK EGF inh,HTT cytoprotect,HTT aggregate
Cc1ccc(-n2[nH]c(C)c(/C=N/Nc3ccc([N+](=O)[O-])cc3[N+](=O)[O-])c2=O)cc1C,16µM,0[10 µM],?
O=C(O)[C@H](Cc1c[nH]c2ccccc12)N1C(=O)c2ccccc2C1=O,-,0[10 µM],-
CC(=O)C1(O)Cc2c(O)c3c(c(O)c2C(OC2CC(N)C(O)C(C)O2)C1)C(=O)c1c(O)cccc1C3=O (configuration not stated),-,0,1µM
CC(=O)OC[C@H]1O[C@@H](O/N=C(\C)CCN2CCCc3nc(C)c(C)cc32)[C@H](OC(C)=O)[C@@H](OC(C)=O)[C@H]1OC(C)=O,-,0[10 µM],-
CN(C)c1ccc(NC(=S)c2ccccn2)cc1,20µM,0,?
CCc1c(C)sc2nc(C(C)C)nc(SCC(=O)N3CCc4ccccc4C3)c12,-,0[10 µM],3.5µM
Cc1cccc(CNc2ncnc3ccc(-c4c(C)noc4C)cc23)c1,0,0,-
COc1cccc(NC(=S)/C(=C(\[O-])c2ccc(OC(F)F)cc2)[n+]2ccccc2)c1,0,0[10 µM],0
CC(C)[C@@H]1CC[C@@H](C)C[C@H]1OC(=O)C[n+]1cc(-c2ccc(Cl)cc2)n2c1CCCCC2,0,0[10 µM],0[9.22 µM]
C=C(CC1([C@@H](NP(=O)(c2ccccc2)c2ccccc2)[C@H]2C[C@@H]2CCCC)CC1)c1cccc(OC)c1,0,0,-
O=C(NCc1ccco1)c1sc(=S)n2c1[nH]c(=O)c1ccccc12,-,0[0.074 µM],0
N#Cc1ccccc1-c1ccc2ncnc(NCc3ccccc3)c2c1,-,0,-

# Bioassay records deposited in PubChem BioAssay by National Center for Advancing Translational Sciences (NCATS).
